From ChEMBL document CHEMBL1157539, “Thousands of chemical starting points for antimalarial lead identification” (Nature, 2010)

test system: Plasmodium falciparum; experiment: GSK_TCMDC: Inhibition of Plasmodium falciparum 3D7 in whole red blood cells, using parasite LDH activity as an index of growth. Test compounds present at 2uM; type: functional

Structure (SMILES)	Inhibition
CCOc1cc(C)ccc1C1CCN(CCCCNC(=O)c2ccc(-c3ccc(C(F)(F)F)cn3)cc2)CC1.Cl	99%
O=C(NC1CCCCC1)C1CCCN(C(=O)c2ccc(O)c(-c3ccc(Cl)c(Cl)c3)c2)C1 (stereo unspecified)	89%
Cc1ccc(-c2nc3ccccc3o2)cc1NCc1cc(Cc2ccccc2)ccc1O	82%
CN1CCN=C1c1ccc(NC(=O)Nc2ccc(C3=NCCN3C)cc2)cc1.Cl	85%

test system: Plasmodium falciparum; experiment: GSK_TCMDC: Inhibition of Plasmodium falciparum Dd2 in whole red blood cells, using parasite LDH activity as an index of growth. Test compounds present at 2uM; type: functional

Structure (SMILES)	Inhibition
O=C(Nc1ccc(-c2ccccc2)cc1)Nc1cccc(Cn2cnc(N3CCCNCC3)cc2=O)c1.O=C(O)C(F)(F)F	13%
O=C(O)C(F)(F)F.OCCN1CCN(Cc2ccc(-c3cccc(-c4nc5cc(F)ccc5[nH]4)c3)cc2)CC1	61%
Fc1ccc(Nc2ccnc3cc(-c4cccc(CNCCN5CCOCC5)c4)ccc23)c(Cl)c1	99%
Cc1ccc(/C=C/C(=O)NC2CCC(N3CCC(c4ccccc4C)CC3)CC2)cc1C (stereo unspecified)	43%
O=C(N[C@@H](CC1CCCCC1)C(=O)NC1CCCc2ccccc21)c1ccc(O)c(-c2ccc(Cl)c(Cl)c2)c1 (stereo partly specified)	99%
CCN(C(=O)c1ccc(NC(=O)c2cccs2)cc1)c1nc2c(C)cccc2s1	85%
Cc1[nH]c(C)c(-c2ccc(OCc3ccc(F)cc3)cc2)c(=O)c1Br	97%
O=C(/C=C/c1ccc(Cl)c(Cl)c1)NCCCCCN1CC[C@H](NC(=O)c2sc3ccccc3c2Cl)C1	3%
CC(=O)O.COc1ccc(CNc2ccc3nc(N)nc(N)c3c2)cc1	84%
Cc1ccc(NCc2cccc(F)c2)cc1S(=O)(=O)N[C@@H]1CCN(C#N)C1	83%
NC12CC3CC(CC(C3)C1)C2 [AMANTADINE]	0%
COc1ccccc1/C=C/C(=O)NC1CCC(CCN2CCc3ccc(-c4cc(C)no4)cc3CC2)CC1.Cl (stereo unspecified)	11%
COc1cc2ncnc(Nc3ccc(OCc4ccccc4)c(OCc4ccccc4)c3)c2cc1OC.Cl	57%
CC(C)CCN(Cc1cncn1Cc1cccc(C(F)(F)F)c1)C(=O)c1cncc(-c2ccccc2)c1	4%
CC(C)c1nc2c(N)nc(N)nc2nc1N	0%
CCOC(=O)c1cc(C(=O)NCCCCN2CCC(c3ccc4c(c3OC)CCCC4)CC2)ccc1-c1ccc(C(F)(F)F)cc1	60%

Structure (SMILES)	Inhibition
COc1cc(-c2nc3ccc(N4CCN(C)CC4)cc3[nH]2)cc(OC)c1OC	15%
O=C(Nc1ccc(-c2ccccc2)cc1)Nc1ccc2c(c1)CCNCC2.O=C(O)C(F)(F)F	48%
O=C(Nc1cccc(-c2nn3ccccc3c2-c2ccnc(Nc3cccc(N4CCCC4=O)c3)n2)c1)c1cc(F)ccc1F	51%
COc1ccc2nccc([C@@H](O)CN3CCC(NC(=O)/C=C/c4ccc5[nH]c(=O)ccc5c4)CC3)c2c1	83%
Cc1cc(=O)c2cc(Oc3cccc(OC(F)(F)F)c3)ccc2[nH]1	80%
O=C(/C=C/c1ccc2ccccc2c1)NCCCCCN1CCC(c2c[nH]c3ccccc23)CC1	4%
O=[N+]([O-])c1cccc(S(=O)(=O)N2CCN(CC(O)COc3ccc(-c4ccccc4)cc3)CC2)c1 (stereo unspecified)	32%
Cc1cc(NC(=O)Nc2cccc(N(C)C)c2)c2ccccc2n1	95%
CC(=O)Nc1ccc(CN2CCC(NC(=O)c3ccc(-c4cccc(C(F)(F)F)c4)s3)CC2)cc1.O=C(O)C(F)(F)F	16%
CCNc1cc(C(=O)N[C@@H](Cc2ccccc2)[C@H](O)CNCCc2cccc3ccccc23)cc(N2CCCC2=O)c1.O=CO	39%
NC1CCN(c2nc(NCCCc3ccc(O)cc3)nc(NCc3ccccc3-c3ccccc3)n2)CC1.O=C(O)C(F)(F)F	45%
COC(=O)c1ccc2nc(-c3ccc(/C=C/C(=O)NC4CCN(Cc5ccccc5)CC4)cc3)[nH]c2c1	88%
CCNc1cc(C(=O)N[C@@H](Cc2ccco2)[C@H](O)CNC2CCCCC2)cc(N2CCCCS2(=O)=O)c1.Cl	57%
COc1ccc(-c2ccc(NC(=O)c3cccc(Cl)c3)cc2)cc1CNC(C)C.O=C(O)C(F)(F)F	88%
O=[N+]([O-])c1ccc(Nc2nc(NCc3ccccc3)nc(N/N=C/c3ccccc3[N+](=O)[O-])n2)cc1	99%
COc1cc2nc(NCCc3ccccc3)nc(NCc3cnn(C)c3C)c2cc1OC	94%
